From PubChem BioAssay (NCI) come the findings set out here.

Among the test systems are HCT-15 colon; HT29 colon; SNB-75 CNS; SNB-19 CNS; U251 CNS; PC-3 prostate; SK-MEL-5 melanoma; UACC-62 melanoma; LOX IMVI melanoma; SK-MEL-28 melanoma; SK-MEL-2 melanoma; EKVX NSCLC; SN12C renal; UO-31 renal; TK-10 renal; ACHN renal; CAKI-1 renal; A498 renal; CCRF-CEM leukemia; MOLT-4 leukemia.
Test in all cases: NCI-60 one-dose screen, 48 h (100 = growth as untreated, 0 = no growth, -100 = all killed)
What all share (details): 10 µM unless noted

This is part of a sample that, as a whole, favours compounds with a hit. Of some 83,000 tested, about 20% had one in any assay.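 The endpoint reported here, percent growth, reads 100 for growth as untreated, 0 for no net growth and -100 for all cells dead.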 Values without a mark were called inactive. Active and inactive are the calls of the source. How the source made its calls: active means growth percent below 10; inactive means the rest.

Consider `O=S(=O)(NCCNc1nccc(-c2c(-c3ccc(F)c(O)c3)nc3sccn23)n1)c1ccc(Cl)cc1`, for which the growth in the experiment on HCT-15 colon is 27%; in the experiment on HT29 colon, 17.5%; in the experiment with SNB-75 CNS, 50.2%; with SNB-19 CNS, 46.1%; with U251 CNS it was 41.6%; in the experiment with PC-3 prostate, 17%. Also, the growth was -18.5% (active) in the experiment on SK-MEL-5 melanoma; -1.12% (active) with UACC-62 melanoma; 29.6% in the experiment with LOX IMVI melanoma; 47.6% in the experiment on SK-MEL-28 melanoma; -31.6% (active) in the experiment with SK-MEL-2 melanoma; 36.6% in the experiment with EKVX NSCLC. Also, the growth with SN12C renal is 26.3%; in the experiment on UO-31 renal, 11.6%; with TK-10 renal it was 44.8%; with ACHN renal, 19.8%; in the experiment on CAKI-1 renal, 19.5%; with A498 renal it was 30.8%. The growth is 14.2% in the experiment with CCRF-CEM leukemia and 1.03% (active) in the experiment on MOLT-4 leukemia.

On to `N#C/C(=C\c1ccc(-c2cccc(Cl)c2)o1)C(=O)Nc1ncc(Cc2ccc(Cl)cc2)s1`, for which the growth is 57.6% in the experiment on HCT-15 colon; 70.5% in the experiment on HT29 colon; -3.05% (active) in the experiment on SNB-75 CNS; 77.4% in the experiment on SNB-19 CNS; 16.9% in the experiment with U251 CNS; 39.5% with PC-3 prostate. For the same molecule, the growth in the experiment on SK-MEL-5 melanoma is 89.9%; with UACC-62 melanoma, 43%; in the experiment on LOX IMVI melanoma, 52.5%; with SK-MEL-28 melanoma, 66.8%; in the experiment on SK-MEL-2 melanoma, 97.2%; with EKVX NSCLC, 69.4%. Further, the growth was 35.9% in the experiment with SN12C renal; 23.7% in the experiment on UO-31 renal; 69.9% in the experiment with TK-10 renal; 31.4% with ACHN renal; 51.6% with CAKI-1 renal; 74.1% with A498 renal. The growth with CCRF-CEM leukemia is 43.6%; in the experiment with MOLT-4 leukemia it was 87.1%.

Turning to `CCOC(=O)C1=C(c2ccccc2)N=C2N(c3ccccc3)N=C(C(C)=O)N2C1c1ccc(F)cc1` (stereo not given), the growth with HCT-15 colon is 90.8%; with HT29 colon it was 109%; with SNB-75 CNS, 89.4%; in the experiment on SNB-19 CNS it was 95.4%; in the experiment with U251 CNS it was 103%; in the experiment on PC-3 prostate it was 89.4%. The growth in the experiment on SK-MEL-5 melanoma was 97.6%; with UACC-62 melanoma, 89.5%; in the experiment on LOX IMVI melanoma, 102%; in the experiment with SK-MEL-28 melanoma, 105%; with SK-MEL-2 melanoma, 112%; with EKVX NSCLC, 97%. In addition, the growth with SN12C renal was 94.3%; in the experiment with UO-31 renal, 84.3%; in the experiment on TK-10 renal, 104%; in the experiment with ACHN renal, 96.7%; with CAKI-1 renal, 91.8%; in the experiment on A498 renal, 70.4%. The growth in the experiment with CCRF-CEM leukemia is 95.9%; with MOLT-4 leukemia, 101%.

Consider `O=C(Nc1cc(Cl)cc(Cl)c1)Oc1c(Cl)c(Cl)c(Cl)c(Cl)c1Cl`, for which the growth in the experiment on HCT-15 colon is 77.8%; in the experiment with HT29 colon it was 73.2%; with SNB-75 CNS, 71.3%; in the experiment on SNB-19 CNS, 66.1%; in the experiment with U251 CNS, 62.9%; in the experiment on PC-3 prostate, 42.2%. For the same molecule, the growth in the experiment on SK-MEL-5 melanoma was 41.5%; in the experiment on UACC-62 melanoma, 65.7%; with LOX IMVI melanoma, 72.5%; in the experiment on SK-MEL-28 melanoma, 84.8%; with SK-MEL-2 melanoma, 64%; with EKVX NSCLC, 64.2%. Also, the growth was 71.2% in the experiment with SN12C renal; 58.4% in the experiment with UO-31 renal; 113% in the experiment with TK-10 renal; 65.8% in the experiment with ACHN renal; 68.1% in the experiment with CAKI-1 renal; 19.6% in the experiment with A498 renal. Also, the growth with CCRF-CEM leukemia was 47.7%; in the experiment on MOLT-4 leukemia it was 63.5%.

Turning to `CCCCn1c(NC(C)=O)c(S(=O)(=O)c2ccccc2)c2nc3ccccc3nc21`, the growth is 101% in the experiment with HCT-15 colon; 124% with HT29 colon; 89.8% in the experiment with SNB-75 CNS; 98.7% in the experiment with SNB-19 CNS; 103% in the experiment on U251 CNS; 96% with PC-3 prostate. Besides, the growth was 100% in the experiment with SK-MEL-5 melanoma; 97.8% in the experiment on UACC-62 melanoma; 101% with LOX IMVI melanoma; 122% in the experiment on SK-MEL-28 melanoma; 121% with SK-MEL-2 melanoma; 95.5% with EKVX NSCLC. Also, the growth was 103% in the experiment on SN12C renal; 92% in the experiment with UO-31 renal; 99.7% in the experiment on TK-10 renal; 106% in the experiment on ACHN renal; 104% with CAKI-1 renal; 87.3% with A498 renal. The growth in the experiment on CCRF-CEM leukemia was 77.7%; with MOLT-4 leukemia, 82.5%.

On to `CCN(CC)CCOc1ccc(/C(=C(\C)Cc2ccc(OC)cc2)c2ccc(OC(=O)NCc3ccccc3)cc2)cc1`, for which the growth in the experiment on HCT-15 colon is 15.1%; in the experiment with HT29 colon it was -34.8% (active); in the experiment on SNB-75 CNS, 59.4%; in the experiment with SNB-19 CNS, 66.9%; in the experiment on U251 CNS, 32.4%; in the experiment on PC-3 prostate, 46.2%. Further, the growth in the experiment on SK-MEL-5 melanoma is 26.5%; in the experiment on UACC-62 melanoma it was 34.3%; with LOX IMVI melanoma, 37.2%; in the experiment with SK-MEL-28 melanoma, 38%; in the experiment on SK-MEL-2 melanoma, 69.1%; with EKVX NSCLC, 73%. Further, the growth is 74.7% with SN12C renal; 46.3% in the experiment on UO-31 renal; 71.4% with TK-10 renal; 81.4% in the experiment on ACHN renal; 69.3% in the experiment on CAKI-1 renal; 84.8% in the experiment with A498 renal. Further, the growth in the experiment with CCRF-CEM leukemia was 23.1%; in the experiment with MOLT-4 leukemia it was 1.91% (active).

As to `Cc1c(C(C)(C)O)cn2ncnc(Oc3ccc(NC(=O)Nc4ccc(Cl)c(C(F)(F)F)c4)c(F)c3)c12`, the growth was 55.5% in the experiment with HCT-15 colon; 61.1% in the experiment with HT29 colon; 36.5% with SNB-75 CNS; 53.2% with SNB-19 CNS; 47% in the experiment with U251 CNS; 39.2% in the experiment on PC-3 prostate. The growth with SK-MEL-5 melanoma is 61.4%; with UACC-62 melanoma, 72%; in the experiment with LOX IMVI melanoma it was 59.7%; in the experiment with SK-MEL-28 melanoma, 71.3%; in the experiment with SK-MEL-2 melanoma, 94.7%; in the experiment with EKVX NSCLC it was 56.3%. Moreover, the growth in the experiment with SN12C renal was 57.6%; with UO-31 renal, 69.9%; with TK-10 renal, 85.1%; in the experiment on ACHN renal, 39.5%; with CAKI-1 renal it was 47.9%; in the experiment on A498 renal, 29.5%. Further, the growth was 29.2% in the experiment on CCRF-CEM leukemia and 32.2% with MOLT-4 leukemia.

`O=c1ccc2ccc(OCCN3CCCCC3)cc2o1`: the growth was 108% in the experiment on HCT-15 colon; 98.9% with HT29 colon; 105% in the experiment with SNB-75 CNS; 104% in the experiment with SNB-19 CNS; 103% with U251 CNS; 23.5% with PC-3 prostate. In addition, the growth is 107% in the experiment with SK-MEL-5 melanoma; 94.1% in the experiment on UACC-62 melanoma; 101% with LOX IMVI melanoma; 102% in the experiment with SK-MEL-28 melanoma; 101% in the experiment with SK-MEL-2 melanoma; 101% in the experiment with EKVX NSCLC. Further, the growth in the experiment on SN12C renal was 95.9%; with UO-31 renal it was 80.8%; in the experiment on TK-10 renal it was 104%; in the experiment with ACHN renal, 104%; in the experiment with CAKI-1 renal it was 104%; in the experiment with A498 renal, 85%. Besides, the values for the growth in the experiment with CCRF-CEM leukemia and in the experiment on MOLT-4 leukemia were 0.515% (active) and 7.74% (active), respectively.
